# Values joined by “and” are separate entries in the source; they are usually repeats but may differ in a detail not shown here. Equal values may be shown once. Records with an inconclusive call do not appear. Some compounds were tested as several samples or in several runs, with calls that do not always agree. Active and inactive are the calls of the source. How the source made its calls: active means hit-call score of the fitted dose curve at least 0.9, where 1 is the maximum; inconclusive means response in the unintended direction; inactive means score below 0.9.
# Tested on: Thyroperoxidase (TPO), gene 54314
# Test: CCTE_Simmons_AUR_rTPO: CCTE's Amplex UltraRed Assay for Thyroperoxidase (TPO) Inhibition, Simmons Lab (AID 2283662);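 on AC50: potency for loss of signal meaning inhibition of peroxidase activity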
# How it was run: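 Cell-free peroxidase activity assay using rat thyroid gland microsomes with excess H2O2 (300 uM) and 25 uM Amplex UltraRed. Compounds tested from 5 nM to 87.5 uM; fluorescence measured after 30 min at 37C, analysed relative to DMSO baseline.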
Structure (SMILES),AC50,outcome
O=C(c1ccccc1)c1ccc(O)c(O)c1O,2.12 µM (active),
C1=Cc2ccccc2C1,43.6 µM (active),
CNC(=S)NN,22.5 µM (active),
CCCCCCCC[N+](C)(CCCCCCCC)CCCCCCCC,23.7 µM (active),
C1CN(SSN2CCOCC2)CCO1,4.25 µM (active),
COC(=O)c1c(C)cc(O)c(C)c1O,11.6 µM (active),
CCCCC/C=C\C/C=C\CCCCCCCC(=O)OC,43.8 µM (active),
O=S1(=O)OC(c2ccc(O)cc2)(c2ccc(O)cc2)c2ccccc21,24.9 µM (active) and 22.2 µM (active),
Cc1ccc(N/N=c2\c(=O)cc/c(=N/Nc3ccc(S(=O)(=O)O)cc3)c2=O)c(C)c1,28.9 µM (active),
c1ccc2c(c1)ccc1cc3c(ccc4ccccc43)cc12,,inactive
O=S(=O)(O)c1ccccc1C=Cc1ccc(-c2ccc(C=Cc3ccccc3S(=O)(=O)O)cc2)cc1,44.4 µM (active),
CN(C)c1ccc(C(=N)c2ccc(N(C)C)cc2)cc1,31.6 µM (active),
CCN(CCC#N)c1ccc(N=Nc2c(Cl)cc([N+](=O)[O-])cc2Cl)cc1,37.9 µM (active),
CCCCCCCCCCCCCOP(=O)(O)O,,inactive
CC(C)(C)c1ccc(N)cc1,0.106 µM (active),
CC/C=C\C/C=C\C/C=C\CCCCCCCC(=O)O,28.7 µM (active),
CC(C)(C)c1ccc(-c2ccc(C(C)(C)C)cc2)cc1,,inactive

# Tested on: not listed separately
# Test: CCTE_Simmons_CellTiterGLO_HEK293T: Viability Assessment in CCTE's Assays for Thyroperoxidase (TPO) Inhibition, Simmons Lab (AID 2283665);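 on AC50: cells exposed to compound for 24 h before readout; actives reduce ATP signal below DMSO vehicle meaning cytotoxicity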
# How it was run: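 HEK293T, 10 000 cells/well, DMEM + 1% FBS; 8-pt titration 5 nM–87.5 uM [final], 0.5% DMSO; 24 hr, 37C, 5% CO2; CellTiter-Glo luminescence; n=3 biological replicates.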
Structure (SMILES),outcome,AC50
O=C(c1ccccc1)c1ccc(O)c(O)c1O,inactive,
CNC(=S)NN,inactive,
CCCCCCCC[N+](C)(CCCCCCCC)CCCCCCCC,,7.14 µM (active)
C1CN(SSN2CCOCC2)CCO1,,88.9 µM (active)
CCCCC/C=C\C/C=C\CCCCCCCC(=O)OC,,58.4 µM (active)
O=S1(=O)OC(c2ccc(O)cc2)(c2ccc(O)cc2)c2ccccc21,inactive,72 µM (active)
Cc1ccc(N/N=c2\c(=O)cc/c(=N/Nc3ccc(S(=O)(=O)O)cc3)c2=O)c(C)c1,,76.6 µM (active)
c1ccc2c(c1)ccc1cc3c(ccc4ccccc43)cc12,inactive,
O=S(=O)(O)c1ccccc1C=Cc1ccc(-c2ccc(C=Cc3ccccc3S(=O)(=O)O)cc2)cc1,inactive,
CN(C)c1ccc(C(=N)c2ccc(N(C)C)cc2)cc1,inactive,
CCN(CCC#N)c1ccc(N=Nc2c(Cl)cc([N+](=O)[O-])cc2Cl)cc1,,41.8 µM (active)
CCCCCCCCCCCCCOP(=O)(O)O,,79.1 µM (active)
CC(C)(C)c1ccc(N)cc1,inactive,
CC/C=C\C/C=C\C/C=C\CCCCCCCC(=O)O,inactive,

# Reference: PubChem BioAssay (EPA / NIEHS)
